Among the data in the supplement of paper PMC5641865, “A screen for kinase inhibitors identifies antimicrobial imidazopyridine aminofurazans as specific inhibitors of the Listeria monocytogenes PASTA kinase PrkA” (The Journal of Biological Chemistry, 2017) are growth inhibition values, retold here.

± gives the standard deviation of the averaged measurements.
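Note: End-point A600 read in BHI broth at 37 °C with 2% DMSO, inhibition computed as (1 − OD with compound plus ceftriaxone ÷ OD with ceftriaxone only) × 100.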

The assay deals with Listeria monocytogenes 10403S. Briefly: growth inhibition relative to ceftriaxone-alone control; higher = stronger potentiation of ceftriaxone growth inhibition. As to conditions: 10 µM; ceftriaxone 1 ug/ml; 12 h.
Turning to `CCCNc1cccc(-n2ncc3c(N/N=C/c4ccncc4)ncnc32)c1`, the growth inhibition was -6.32 ± 14%. Take `N#CC[C@H](C1CCCC1)n1cc(-c2ncnc3[nH]ccc23)cn1`: the growth inhibition was determined as 10.6 ± 1.1%. The figure for `Cc1cc(CN2CCN(c3c(Br)cnc4nc(-c5ccc(N6CCN(C)CC6)cc5)[nH]c34)CC2)no1` is 40.4 ± 40%; for `N#Cc1cccc(Nc2ncc(-c3ccccc3)o2)c1` it is -4.01 ± 1.7%. Turning to `[O-][S+]1CCN(Cc2ccc(-c3ccc4ncnc(Nc5ccc(OCc6cccc(F)c6)c(Cl)c5)c4c3)o2)CC1`, the growth inhibition was -4.71 ± 1.9%. As to `CCCN1CCC(c2ccc(Nc3nc(Nc4cc(F)ccc4C(N)=O)c4cc[nH]c4n3)c(OC)c2)CC1`, the growth inhibition is -8.21 ± 4.5%. For `CCOc1ccc2c(-c3ccnc(Nc4cccc(C(F)(F)F)c4)n3)cnn2n1`, the growth inhibition is -8.14 ± 6.9%. Regarding `COc1cc(N2CCN(C(C)C)CC2)ccc1Nc1nc(Nc2cccc(F)c2C(=O)O)c2cc[nH]c2n1`, the growth inhibition is -0.452 ± 1.2%.

For `Cc1nc(NC(=O)N2CCC[C@H]2C(N)=O)sc1-c1ccnc(C(C)(C)C(F)(F)F)c1`, the growth inhibition came to 24.9 ± 21%. With `COc1cc(Nc2ncc(-c3ccccc3)o2)cc(OC)c1OC`, the growth inhibition was 1.14 ± 0.11%. For the compound `N#Cc1cccc(Nc2nccc(-c3cnn4ncccc34)n2)c1`, the growth inhibition is -0.568 ± 0.54%. Consider `COc1cc2ncnc(Nc3ccc(F)c(Cl)c3)c2cc1OCCCN1CCOCC1` [Gefitinib (Iressa)], for which the growth inhibition was determined as 31 ± 21%. For the compound `COC(=O)c1sc(-n2cnc3cc(OC)c(OC)cc32)cc1OCc1ccccc1C(F)(F)F`, the growth inhibition was determined as 0.599 ± 0.69%. As to `CCOc1cc2ncc(C#N)c(Nc3ccc(F)c(Cl)c3)c2cc1NC(=O)/C=C/CN(C)C` [Pelitinib (EKB-569)], the growth inhibition came out at 14.9 ± 10%. With `O=C(NC[C@H](O)CO)c1ccncc1Nc1ccc(I)cc1F`, the growth inhibition stood at 1.43 ± 12%. As to `COc1ccc2cc(-c3c(-c4ccncc4)nc(-c4ccc([S+](C)[O-])cc4)n3C)ccc2c1` (stereo not drawn), the growth inhibition worked out at 12 ± 0.7%. On to `CCCCCCCCCCCCc1ccc(S(=O)(=O)Nc2nncs2)cc1`, for which the growth inhibition is 93.5 ± 11%. The figure for `CS(=O)(=O)CCNCc1nc(-c2ccc3ncnc(Nc4ccc(OCc5cccc(C(F)(F)F)c5)cc4)c3c2)cs1` is -8.22 ± 14%; for `Cc1ccc(NC(=O)c2ccc(CN3CCN(C)CC3)cc2)cc1Nc1nc(-c2cccnc2)cs1` [Masitinib (AB1010)] it is 36.7 ± 26%; for `COc1cc2ncn(-c3cc(OCCc4ccccc4)c(C(N)=O)s3)c2cc1OC` it is -4.76 ± 1.4%. As for `c1ccc(Oc2ccc(Nc3ncc(-c4ccccc4)o3)cc2)cc1`, the growth inhibition is -0.487 ± 1.7%. Turning to `COCC(=O)NC/C=C/c1ccc2ncnc(Nc3ccc(Oc4ccc(C)nc4)c(C)c3)c2c1`, the growth inhibition was -5.16 ± 23%. For `COc1cc2ncn(-c3cc(OCc4ccccc4Cl)c(C(N)=O)s3)c2cc1OC`, the growth inhibition is -6.56 ± 0.46%. With `[O-][S+]1CCN(Cc2ccc(-c3ccc4ncnc(Nc5ccc(OCc6ccccc6)c(Cl)c5)c4c3)o2)CC1`, the growth inhibition came out at 2.22 ± 6.4%. The figure for `COc1ccc2cc(-c3c(-c4ccncc4)nc(-c4ccc(S(C)(=O)=O)cc4C)n3C)ccc2c1` is -1.1 ± 3.1%; for `Cc1cc(O)cc(C)c1/C=C/c1cncc(C(=O)OC(C)(C)C)c1` it is -0.285 ± 0.11%. For `NC(=O)c1ccc(Oc2nccc(-c3c(-c4ccc(F)cc4)ncn3C3CCNCC3)n2)cc1`, the growth inhibition is -2.66 ± 0.33%.

Regarding `COc1cc2/c(=N/c3ccc(Br)cc3F)nc[nH]c2cc1OCC1CCN(C)CC1` [Vandetanib (Zactima)], the growth inhibition worked out at 24.2 ± 29%.

With `O=C(O)[C@]1(Cc2cccc(Nc3nccs3)n2)CC[C@@H](Oc2cccc(Cl)c2F)CC1`, the growth inhibition stood at 89.4 ± 3%. `Cc1nnc(-c2ccc(C)c(-c3ccc(C(=O)NCc4ccc(Cl)cc4)cc3)c2)o1`: the growth inhibition was -4.74 ± 3.3%. For `Fc1ccc(Nc2nccc(-c3c(-c4ccc(C(F)(F)F)cc4)nn4ncccc34)n2)cc1F`, the growth inhibition is -3.35 ± 4.4%.

Regarding `Nc1nc(-c2ccccn2)c(-c2ccc3ncccc3n2)s1`, the growth inhibition was 0.104 ± 3%. Regarding `FC(F)c1nc2ccccc2n1-c1nc(N2CCOCC2)nc(N2CCOCC2)n1`, the growth inhibition amounted to 19.6 ± 15%. For the compound `Cc1nc(-c2ccccc2)n2nc(NCCCN3CCOCC3)ncc12`, the growth inhibition is 0.025 ± 1.1%.

With `Nc1cc(C(F)(F)F)c(-c2cc(N3CCOCC3)nc(N3CCOCC3)n2)cn1`, the growth inhibition is 47 ± 35%.

As to `O=c1c(O)c(-c2ccc(O)c(O)c2)oc2cc(O)cc(O)c12` [Quercetin (Sophoretin)], the growth inhibition came out at 20.4 ± 13%. For `O=C(O[C@H]1CN[C@H](C#Cc2cc3ncnc(Nc4ccc5c(cnn5Cc5ccccc5)c4)c3s2)C1)N1CCOCC1`, the growth inhibition is -5.28 ± 15%. For the compound `COc1cc(Nc2nccc(-c3cnn4ncccc34)n2)cc(OC)c1`, the growth inhibition is -13.8 ± 16%.
